Laboratory results reported in PubChem BioAssay (NCATS).
A number with no mark means an inactive call. Records with an inconclusive call do not appear. Where a call stands in place of a potency, no number is given. Calls of active or inactive are those of the source. Calls follow the shape of the dose curve; as a rule, active = well fitted curve in the direction sought with a large enough effect; inconclusive = small, poorly fitted or top-dose-only effect, or another doubt; inactive = no such curve, though single readings can be large; an effect the other way counts as inactive or inconclusive.

Key:
[1] = target: Glutathione peroxidase 1 (Homo sapiens) (UniProt P07203); test: Primary qHTS Assay for Inhibitors of Recombinant Selenoprotein Glutathione Peroxidase 1 (GPX1) (AID 1845191); also: nearly all actives have a fitted effect of over 65% in size
How it was run: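 10 nM GPX1 + cpd, 30 min RT; start w/ 1 mM GSH, 0.5 mM cumene hydroperoxide, 0.5 mM NADPH, 100 nM GR, 0.01% BSA; buffer 50 mM Tris-HCl pH 7.5, 2 mM EDTA, 150 mM NaCl; Fl 340/450, 0 & 15 min.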

[2] = target: Phospholipid hydroperoxide glutathione peroxidase GPX4 (Homo sapiens) (UniProt P36969); test: Primary qHTS Assay for Inhibitors of Recombinant Selenoprotein Glutathione Peroxidase 4 (GPX4) (AID 1845192); also: nearly all actives have a fitted effect of over 65% in size; as to activity change, negative = inhibition: series mostly up to about 50 µM
How it was run: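 NADPH consumption, followed by fluorescence at 340/450 nm between 0 and 15 min, reports GPX4 activity via coupled glutathione reductase (100 nM). Enzyme 200 nM was pre-exposed to compound 30 min; 0.5 mM cumene hydroperoxide and 1 mM GSH served as substrates.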

[3] = target: Luciferin 4-monooxygenase (Photinus pyralis) (UniProt P08659); test: Primary firefly luciferase (FLuc) qHTS assay for identification of artifact compounds. (AID 1845220); also: nearly all actives have a fitted effect of over 60% in size; also: potency is read from the fitted curve at half-maximal effect; as to activity change, negative = inhibition: series mostly up to about 54 µM
How it was run: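 Cell-free, 1536-well qHTS. Buffer pH 7.6 with 0.01% Tween-20 and 0.05% BSA; 10 uM D-luciferin, 10 uM ATP; 10 nM P. pyralis luciferase; luminescence after 5 min.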

[4] = Primary fluorescence-based thiol-reactive (MSTI) qHTS assay for identification of artifact compounds. (AID 1845221); also: nearly all actives have a fitted effect of over 65% in size; also: potency is read from the fitted curve at half-maximal effect;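 as to activity change, negative = thiol reactive: series mostly up to about 54 µM; thiol-reactive compounds lower the probe fluorescence signal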
How it was run: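 Thiol-reactive compounds detected by quenching of 4 uM MSTI fluorescence (525/598 nm) after 1 h room-temperature dark incubation in PBS pH 7.4, 2% DMSO. qHTS titration; percent inhibition Hill-fitted against Acetyl-MSTI/MSTI controls.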

[5] = test system: Nanoluciferase (engineered Oplophorus gracilirostris luciferase); test: Primary Nanoluciferase (NLuc) qHTS assay for identification of artifact compounds. (AID 1845222); also: series mostly up to about 54 µM
How it was run: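 Compounds are pinned into diluted (1:55) conditioned medium of NLuc-expressing S16 cells and held 15 min at room temperature protected from light. Nano-Glo substrate follows, and luminescence is read 5 min later.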

[6] = Primary redox qHTS assay for identification of artifact compounds. (AID 1845223)
How it was run: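 Amplex Red (25 uM) and HRP (250 mU/mL) in HBSS, with compounds for 15 min, then 250 uM DTT for 30 min, room temperature, dark. Fluorescence 525/598 nm read; normalized to DMSO and 10 uM DA3003; Hill fit.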

Phospholipid hydroperoxide glutathione peroxidase GPX4 (Homo sapiens), sequence (P36969 whole entry, looked up): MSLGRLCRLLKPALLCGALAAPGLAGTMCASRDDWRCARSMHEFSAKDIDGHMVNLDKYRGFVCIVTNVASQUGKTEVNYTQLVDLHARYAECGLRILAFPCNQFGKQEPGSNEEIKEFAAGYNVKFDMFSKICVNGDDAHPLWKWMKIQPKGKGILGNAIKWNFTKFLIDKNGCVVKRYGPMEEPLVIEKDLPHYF
Glutathione peroxidase 1 (Homo sapiens), sequence (P07203 whole entry, looked up): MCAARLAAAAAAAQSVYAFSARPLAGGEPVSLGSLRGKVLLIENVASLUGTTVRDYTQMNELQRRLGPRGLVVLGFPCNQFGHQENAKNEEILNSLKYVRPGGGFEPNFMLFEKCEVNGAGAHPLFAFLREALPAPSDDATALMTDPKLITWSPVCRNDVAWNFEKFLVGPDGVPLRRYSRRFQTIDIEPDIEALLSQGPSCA

| Structure (SMILES) | Potency [1] | Potency [2] | Potency [3] | Potency [4] | Potency [5] | Potency [6] | outcome [3] | activity change, negative = thiol reactive [4] | activity, negative = inhibition [5] | redox activity (% of DA3003) [6] | activity change, negative = inhibition [3] |
| --- | --- | --- | --- | --- | --- | --- | --- | --- | --- | --- | --- |
| CC(C)C1(O)NC(=O)C(CC2(O)c3ccccc3N3C(=O)C(C)(C)NC32)n2c1nc1ccccc1c2=O (configuration not stated) | inactive | inactive | inactive | inactive | inactive | inactive |  |  |  |  |  |
| CO[C@@H]1[C@]2(O)C(=O)N3/C=C\C(C)(C)c4[nH]c5ccccc5c4/C=C\3C(=O)N2[C@]23[C@H](CO)C(C)(C)N2c2ccccc2[C@]13O | inactive | inactive | inactive | 1.84 µM (active) | inactive |  |  |  |  |  |  |
| C=C(COC(=O)C(C)C)C1Oc2cc(C(C)=O)ccc2C1OC(=O)C(C)C (configuration not stated) | inactive | inactive | inactive | inactive | inactive | inactive |  |  |  |  |  |
| CC(O)C1CCC2C3CCC4CC(OC5OC(C(=O)O)C(O)C(O)C5O)CCC4(C)C3CCC12C (configuration not stated) | inactive | inactive | inactive | inactive | inactive |  |  |  |  |  |  |
| C=C[C@]1(C)C[C@@H](OC(=O)CSC2C[C@H]3CC[C@@H](C2)N3C)[C@]2(C)[C@H](C)CC[C@]3(CCC(=O)[C@H]32)[C@@H](C)[C@@H]1O (some centres not stated) | inactive | inactive | inactive | inactive | inactive |  |  |  |  |  |  |
| CC1C(O)C(O)C2C(C(=O)OCCc3ccc(O)cc3)=COC(O[C@@H]3O[C@H](CO)[C@@H](O)[C@H](O)[C@H]3O)C12 (some centres not stated) | inactive | inactive | inactive | 1.84 µM (active) | inactive | inactive |  |  |  |  |  |
| Cc1cc(CNC(=O)c2cc(C(=O)NCc3ccc(F)c(C)c3)ncn2)ccc1F | inactive | inactive | inactive | inactive | inactive | inactive |  |  |  |  |  |
| CC1(C)C[C@@H]2[C@H](C1)[C@@]1(C)C[C@]13C(O)OC[C@]3(O)[C@H]2O (some centres not stated) | inactive | inactive | inactive | inactive | inactive |  |  |  |  |  |  |
| Cc1ccc2nc(NC(=O)CSc3nc4c(c(=O)n3-c3ccc(F)cc3)SCC4)sc2c1 | inactive | inactive | inactive | inactive | inactive |  |  |  |  |  |  |
| C[C@@H]1O[C@@H](O[C@H]2[C@H](O[C@H]3[C@H](O[C@H]4CC[C@@]5(C)C(CC[C@]6(C)C5CC=C5[C@@H]7CC(C)(C)C[C@@H](O)[C@]7(C)CC[C@]56C)C4(C)C)O[C@H](C(=O)O)[C@@H](O)[C@@H]3O)O[C@H](C(=O)O)[C@H](O)[C@@H]2O)[C@H](O)[C@H](O)[C@H]1O (some centres not stated) | inactive | inactive |  |  |  |  | inactive [at 11.6 µM] | 56.2% [at 11.5 µM] | 0.805% [at 11.6 µM] | 11.1% [at 11.5 µM] |  |
| COC(=O)C(CC1(O)c2ccccc2N2C(=O)C(CC(C)C)NC21)n1cnc2ccccc2c1=O (configuration not stated) | inactive | inactive | inactive | inactive | inactive | inactive |  |  |  |  |  |
| COC(=O)C1=CO[C@@H](O[C@@H]2O[C@H](CO)[C@@H](O)[C@H](O)[C@H]2O)[C@H]2[C@@H]1C=C[C@]21C=C([C@H](C)OC(=O)/C=C/c2ccc(O[C@@H]3O[C@H](CO)[C@@H](O)[C@H](O)[C@H]3O)cc2)C(=O)O1 | inactive | inactive | inactive | inactive | inactive | inactive |  |  |  |  |  |
| C=CC1(C)CC=C2C(CCC3C(C)(C(=O)O)CCCC23C)C1 (configuration not stated) | inactive | inactive | inactive | inactive | inactive | inactive |  |  |  |  |  |
| C/C=C1/[C@H](O[C@@H]2O[C@H](CO)[C@@H](O)[C@H](O)[C@H]2O)OC=C2C(=O)O[C@@H]3C[C@@H](C(C)CO)[C@H](COC(=O)C[C@H]21)[C@H]3C (some centres not stated) | inactive | inactive | inactive | inactive | inactive | inactive |  |  |  |  |  |
| C[C@H]1CC[C@@]2(OC1)O[C@H]1CC3C4CC[C@H]5C[C@@H](O[C@@H]6O[C@H](CO)[C@H](O[C@@H]7O[C@H](CO)[C@@H](O)[C@H](O[C@@H]8OC[C@@H](O)[C@H](O)[C@H]8O)[C@H]7O[C@@H]7O[C@H](CO)[C@@H](O)[C@H](O)[C@H]7O)[C@H](O)[C@H]6O)[C@H](O)C[C@]5(C)C4=CC(=O)[C@]3(C)[C@H]1[C@@H]2C (some centres not stated) | inactive | inactive |  |  |  |  |  | 203% [at 11.5 µM] | 0% [at 11.6 µM] | 3.4% [at 11.5 µM] | 4.7% [at 11.6 µM] |
| C[C@@H]1O[C@@H](O[C@H]2[C@H](OC(=O)[C@]34CCC(C)(C)C[C@H]3C3=CCC5[C@@]6(C)CC[C@H](O[C@@H]7O[C@H](CO[C@@H]8OC[C@H](O)[C@H](O)[C@H]8O)[C@@H](O)[C@H](O)[C@H]7O)C(C)(C)C6CC[C@@]5(C)[C@]3(C)C[C@H]4O)OC[C@@H](O)[C@@H]2O)[C@H](O)[C@H](O[C@@H]2OC[C@](O)(CO)[C@H]2O)[C@H]1O[C@@H]1OC[C@H](O)[C@H](O[C@@H]2OC[C@@H](O)[C@H](O)[C@H]2O)[C@H]1O (some centres not stated) | inactive | inactive |  |  |  |  |  | 415% [at 11.5 µM] | 0.577% [at 11.6 µM] | 19.6% [at 11.5 µM] | -1.94% [at 11.6 µM] |
| CC(C)=CCC[C@](C)(O[C@@H]1O[C@H](CO)[C@@H](O)[C@H](O)[C@H]1O)[C@H]1CC[C@]2(C)[C@@H]1[C@H](O)CC1[C@@]3(C)CC[C@H](O)C(C)(C)C3[C@@H](O[C@@H]3O[C@H](CO)[C@@H](O)[C@H](O)[C@H]3O[C@@H]3O[C@@H](C)[C@H](O)[C@@H](O)[C@H]3O)C[C@]12C (some centres not stated) | inactive | inactive |  |  |  |  |  | 209% [at 11.5 µM] | 4.23% [at 11.6 µM] |  | -2.06% [at 11.6 µM] |
| COC(=O)C1=COC(O[C@@H]2O[C@H](CO)[C@@H](O)[C@H](O)[C@H]2O)[C@@H]2[C@@](C)(O)[C@@H](OC(=O)/C=C/c3ccccc3)C[C@]12O (some centres not stated) | inactive | inactive | inactive | 13 µM (active) | inactive | inactive |  |  |  |  |  |
| C[C@H]1/C=C/C=C/C=C/C=C/C=C/[C@@H](O)[C@H](C(=O)O)[C@H](O)C[C@H](O)CCC[C@H](O)C[C@H](O)C[C@H](O)[C@@H](C)C(=O)O[C@@H]1C | inactive | inactive | inactive | inactive | inactive | inactive |  |  |  |  |  |
| CC(C)=CCc1c(O)cc2oc3cc(C)cc(O)c3c2c1C | inactive | inactive | 12 µM (active) | 4.74 µM (active) | inactive | inactive |  |  |  |  |  |
| CC1=C(C)C(=O)OC(C(C)C2C(O)CC3C4C5OC5C5(O)CC(OC6OC(CO)C(OC7OC(C)C(O)C(O)C7O)C(O)C6O)CC(O)C5(C)C4CCC32C)C1 (configuration not stated) | inactive | inactive | inactive | inactive | inactive |  |  |  |  |  |  |
| CCN1CCN(C(=O)N[C@@H](C(=O)N[C@@H]2C(=O)N3[C@@H]2SC(C)(C)[C@@H]3C(=O)O)c2ccccc2)C(=O)C1=O | inactive | inactive | inactive | inactive | inactive |  |  |  |  |  |  |
| Cc1ccc(COC(=O)N2CC[C@@H](CNc3ncccn3)[C@@H](F)C2)cc1 | inactive | inactive | inactive | inactive | inactive | inactive |  |  |  |  |  |
| C#CCCCn1cc(-c2cccc3c2N[C@@H](C)CC(=O)N3)cn1 | inactive | inactive | inactive | inactive | inactive | inactive |  |  |  |  |  |
| COC(=O)C1=C[C@@H](O)[C@@H](O)[C@H](O[C@@H]2O[C@H](CO)[C@@H](O)[C@H](O)[C@H]2OC(=O)/C=C/c2ccccc2)C1 | inactive | inactive | inactive | inactive | inactive | inactive |  |  |  |  |  |
| CC1=C2CC(=O)C(C)CC/C=C(\C)CC2OC1=O (configuration not stated) | inactive | inactive | inactive | inactive | inactive | inactive |  |  |  |  |  |
| C[C@]1(O)CC[C@@H]2C(C(=O)O)=CO[C@@H](O[C@@H]3O[C@H](COC(=O)/C=C/c4ccc(O)c(O)c4)[C@@H](O)[C@H](O)[C@H]3O)[C@@H]21 | inactive | inactive | inactive | 3.27 µM (active) | inactive | inactive |  |  |  |  |  |
| C=C1CC2C3(C)C=CC(=O)OC(C)(C)C3CC(OC(C)=O)C2(C)C2C(=O)OC(C)C(=O)C12C (configuration not stated) | inactive | inactive | inactive | inactive | inactive | inactive |  |  |  |  |  |
| CC(=O)O[C@@H]1[C@H](O[C@@H]2O[C@H](CO)[C@@H](O)[C@H](O)[C@H]2O)[C@@H](O[C@@H]2O[C@@H](C)[C@H](O)[C@@H](O[C@@H]3O[C@H](CO)[C@@H](O)[C@H](O)[C@H]3O)[C@H]2O)[C@H](OC(=O)[C@]23CCC(C)(C)C[C@H]2C2=CCC4[C@@]5(C)C[C@H](O)[C@H](O[C@@H]6O[C@H](C(=O)O)[C@@H](O)[C@H](O)[C@H]6O)[C@@](C)(C(=O)O)C5CC[C@@]4(C)[C@]2(C)CC3)O[C@@H]1C (some centres not stated) | inactive | inactive |  |  |  |  | inactive [at 11.6 µM] | 244% [at 11.5 µM] | 4.94% [at 11.6 µM] | -2.45% [at 11.5 µM] |  |
| CC(=O)OC1(C)CC(O)C2(O)C=COC(OC3OC(CO)C(O)C(O)C3O)C12 (configuration not stated) | inactive | inactive | inactive | inactive | inactive | inactive |  |  |  |  |  |
